# Bioassay records from PubChem.
# hERG WT inh = blocks the wildtype human KCNH2 potassium channel. Q12809. U2OS, BacMam KCNH2, thallium flux FluxOr; active compounds read low. activity change, % at 1.84 µM. actives 0.37% (n = 340,000);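 active = maximum activity change below -70%; inconclusive = maximum activity change between -70% and -50%; inactive = maximum activity change above -50%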; also: % is scaled to controls: 0 for no effect and ±100 for the full control effect
# Target sequence (Q12809 whole entry, looked up): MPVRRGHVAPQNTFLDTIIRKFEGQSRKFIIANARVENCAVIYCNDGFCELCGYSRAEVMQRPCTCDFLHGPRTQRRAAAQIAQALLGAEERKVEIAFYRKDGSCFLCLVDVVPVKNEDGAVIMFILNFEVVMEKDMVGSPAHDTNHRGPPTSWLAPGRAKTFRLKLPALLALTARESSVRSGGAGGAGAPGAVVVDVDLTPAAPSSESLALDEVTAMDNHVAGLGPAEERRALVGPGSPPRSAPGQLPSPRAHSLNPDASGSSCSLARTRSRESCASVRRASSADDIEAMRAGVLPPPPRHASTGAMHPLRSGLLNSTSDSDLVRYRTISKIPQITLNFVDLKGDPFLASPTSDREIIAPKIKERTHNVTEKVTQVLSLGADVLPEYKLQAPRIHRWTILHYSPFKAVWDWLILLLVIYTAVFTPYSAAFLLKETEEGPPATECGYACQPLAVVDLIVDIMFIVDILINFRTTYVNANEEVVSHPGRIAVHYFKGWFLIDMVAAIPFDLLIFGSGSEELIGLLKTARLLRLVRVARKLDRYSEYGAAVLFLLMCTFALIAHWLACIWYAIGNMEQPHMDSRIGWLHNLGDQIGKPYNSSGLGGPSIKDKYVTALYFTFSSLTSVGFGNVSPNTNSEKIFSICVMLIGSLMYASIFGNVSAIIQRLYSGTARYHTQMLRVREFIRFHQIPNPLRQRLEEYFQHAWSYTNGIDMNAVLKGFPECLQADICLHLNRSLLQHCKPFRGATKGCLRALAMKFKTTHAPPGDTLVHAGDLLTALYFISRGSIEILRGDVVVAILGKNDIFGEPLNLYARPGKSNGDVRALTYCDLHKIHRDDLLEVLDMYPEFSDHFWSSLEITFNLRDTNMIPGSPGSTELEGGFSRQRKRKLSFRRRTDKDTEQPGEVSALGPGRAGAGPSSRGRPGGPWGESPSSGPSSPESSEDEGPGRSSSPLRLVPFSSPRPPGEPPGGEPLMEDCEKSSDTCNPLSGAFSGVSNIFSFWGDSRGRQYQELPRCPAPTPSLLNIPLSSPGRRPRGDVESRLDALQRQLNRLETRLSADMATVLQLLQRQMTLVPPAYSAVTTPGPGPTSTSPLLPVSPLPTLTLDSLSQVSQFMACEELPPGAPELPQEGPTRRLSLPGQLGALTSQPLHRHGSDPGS
#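 U2OS cells transduced with wild-type KCNH2 virus are loaded with FluxOr dye for 45 min, and thallium flux is measured in kinetic reads before and after stimulation buffer. Rate constants are normalized to DMSO controls.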
# KCNH2 3.1 block = inhibitors of human KCNH2 3.1 potassium channel isoform. U2OS KCNH2 3.1, thallium flux FluxOr; active compounds read low. activity change, % (tested at about 1.8 µM). actives 0.95% (n = 340,000);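 active = maximum activity change below -70%; inconclusive = maximum activity change from -70% to -50%; inactive = maximum activity change above -50%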;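 also: thallium influx rate constant from kinetic fluorescence after stimulation buffer; % is scaled to controls: 0 for no effect and ±100 for the full control effect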
#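 Virally transduced U2OS (3.1 isoform, 4 h infection in dark at RT) → overnight 37 C → FluxOr + Red40 in HBSS/HEPES, 45 min → stimulation buffer, 2 min kinetic read → rate constant vs DMSO controls.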
# TRPV1 PAM = potentiators of human vanilloid receptor 1 (TRPV1) | Q8NER1 | TRPV1-expressing cells, Fluo-8 calcium influx, capsaicin EC20 potentiation | potentiation, % at 8.33 µM | actives 0.02% (n = 320,000) | AID 540277; in the data active = potentiation above about 80%; inconclusive = between about 30% and that limit; also: 0% is about no effect
#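 TRPV1-expressing cells were cultured overnight at 35.5C and loaded with Fluo-8 calcium dye for 40 to 90 min at room temperature. After a 10 s baseline, compound was added and calcium influx was read kinetically for 3 min (ex 480/em 520 nm).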
# TRPV1 agonist = activates the human vanilloid receptor TRPV1; Q8NER1; TRPV1-expressing cells, Fluo-8 calcium influx, agonist mode; activation, % at 8.33 µM; actives 0.19% (n = 320,000); in the data active = activation above about 80%; inconclusive = between about 30% and that limit; also: 0% is about no effect
#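 Fluo-8 calcium influx in TRPV1-expressing cells, kinetic read (ex 480/em 520 nm). Compound added and read 3 min for agonist activity, followed by capsaicin at EC20 final and 2 min further read for enhancement.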
# * marks the source's active call; other numbers are inactive results; i = inactive; ? = inconclusive; / = no result given. Shown are actives, neighbours in structure and some others; about 1.2% of the full set was active somewhere.
SMILES,hERG WT inh,KCNH2 3.1 block,TRPV1 PAM,TRPV1 agonist
O=C(C[C@@H]1C[C@@H]2c3cc(NC(=O)C4CCOCC4)ccc3O[C@@H]2[C@H](CO)O1)NCc1ccccn1,-0.9,-11.0,/,/
Oc1ccccc1CNc1cnc2ccccc2c1,-11.1,24.2,-3.9,15.1
O=C(c1ccc2c(=O)n3c(nc2c1)CCC3)N1CCN(S(=O)(=O)c2ccccc2Br)CC1,-1.9,5.4,/,/
COc1ccc(CN(C)CC(O)COC(c2ccccc2)c2ccccc2)c(OC)c1OC (stereo unspecified),?,-86.4*,-3.7,3.2
CCc1ccc(CN2CCC(n3nccc3NC(=O)c3ccc4c(c3)OCO4)CC2)cc1,?,-105.6*,12.4,-0.2
CCN(CC)c1nc2ccccc2n2cnnc12,1.9,10.1,2.0,-1.5
COc1ccc(-n2c(SCC(=O)Nc3ccccc3)nnc2-c2ccoc2C)cc1,-9.1,-105.1*,/,/
Cc1cc2nc3ccc(=[N+](C)C)cc-3sc2cc1N,2.5,-93.7*,6.0,-7.6
COc1ccc(NC(=O)CN2CCCC2)cc1,-1.3,-10.3,-13.3,0.3
CCOc1ccc(/C=N/NC(=O)c2nnn(-c3nonc3N)c2CN(C)C2CCCCC2)cc1,-101.8*,-25.7,-4.3,0.2
CCOC(=O)[C@H]1[C@H]2COc3ccccc3[C@@H]2N2C(=O)CN(Cc3ccc(C)cc3)C(=O)[C@@]12C,-3.1,9.5,/,/
Cc1cccc(-n2c(N)cc(=O)nc2SCC(=O)Nc2ccccc2)c1,-143.7*,-178.9*,16.8,0.2
COc1ccc(CN2CCC(Oc3cc(C(=O)NC4CC4)ccc3OC)CC2)c(O)c1,-109.1*,-94.4*,26.7,-0.2
Cc1ccc(N2C(=O)C(O)(C(F)(F)F)C3=C2CC(C)(C)CC3=O)cc1 (stereo unspecified),4.6,0.6,3.2,0.1
CC1CCCCN1S(=O)(=O)c1ccc(N(C(=O)c2cnccn2)C(C(=O)NC2CCCCC2)c2cccs2)cc1 (stereo unspecified),-71.1*,7.4,-13.7,18.8
C[C@H]1CN([C@@H](C)CO)S(=O)(=O)c2ccc(Br)cc2O[C@@H]1CN(C)Cc1cccc(F)c1,-7.1,-19.9,/,/
CCN1CCN(c2ccc(S(=O)(=O)N3CCCCC3)cc2NC(=O)c2cccc(OC(F)F)c2)CC1,-83.9*,-117.7*,2.3,-1.5
C/C(=N\N=C\c1ccccc1F)c1nnn(-c2nonc2N)c1C,20.0,-70.8*,-4.2,9.7
FC(F)(F)c1ccncc1-c1nnc(C2CCCCC2)o1,-5.3,-6.0,-15.4,17.5
OC(COc1ccccc1Cl)CN1CCN(CC(O)COc2ccccc2Cl)CC1 (stereo unspecified),?,-82.3*,-11.9,9.0
Cc1ccn2c(C(C)O)nnc2c1 (stereo unspecified),-12.9,-6.7,/,/
O=S(=O)(c1ccc(Cl)nc1)N1CCc2ccccc21,-110.7*,-22.1,7.2,-11.5
CCc1ccc(NC(=O)Nc2ccc3c(c2)N(C)C(=O)CS3)cc1,-6.6,10.4,-7.1,87.6*
O=c1oc2ccc3ccccc3c2cc1-c1nnc(-c2ccccc2)o1,2.1,0.7,-6.2,11.9
Cc1cc2nc(C3CCN(CC4COc5ccccc5O4)CC3)[nH]c2cc1C (stereo unspecified),-72.8*,-78.7*,0.4,8.2
SMILES,hERG WT inh,KCNH2 3.1 block,TRPV1 PAM,TRPV1 agonist
Cc1ccccc1C(=O)NN1C(=O)CSC1=S,2.4,4.6,10.5,3.0
O=C(NNC(=O)c1ccc([N+](=O)[O-])cc1Cl)c1ccncc1,-4.1,3.2,28.4,-1.5
COc1ccc(NC(=O)CCN2CCN(C/C=C/c3ccccc3)CC2)cc1,23.9,-104.7*,10.5,1.2
CC1CN(Cc2ccco2)C(=S)NC1=O (stereo unspecified),-1.0,10.3,/,/
C=CCOc1ccc(C2NC(=O)c3ccccc3O2)cc1OCC (stereo unspecified),-3.1,-9.0,?,-5.8
COc1ccc(Cl)cc1NC(=O)C(C)N1CCN(C/C=C/c2ccccc2)CC1 (stereo unspecified),-75.3*,-93.3*,-0.7,3.9
NS(=O)(=O)c1cc(C(=O)OC2CCOC2=O)ccc1Cl (stereo unspecified),-10.8,-6.7,-1.4,0.1
CCN(CC)c1ccc(/C=N/NC(=O)c2nnn(-c3nonc3N)c2CN(C)C2CCCCC2)cc1,-17.2,-88.0*,/,/
CN1CCN(C2=CC3=CC(=C(C#N)C#N)CCC3CC2)CC1 (stereo unspecified),-22.1,?,-4.6,183.6*
CCOc1ccc(-c2nc[nH]c2[N+](=O)[O-])cc1,-8.5,-198.4*,-2.3,-1.6
COc1ccc(C(=O)NC2CC2)cc1OC1CCN(Cc2cc(C)c(C)cc2C)CC1,?,-75.4*,4.3,23.9
CCCC[C@]12Cc3ccccc3[C@H](O1)C1=C(O2)C(=O)c2ccccc2C1=O,/,/,i,i
CCc1ccc2c(CN3CCN(Cc4ccccc4)CC3)cc(=O)oc2c1,-141.5*,-119.8*,2.0,1.4
O=C(Nc1ccc(Br)cn1)c1ccc(Cl)s1,-7.1,-22.0,12.5,98.9*
O=C(/C=C/c1ccc(N2CCC(c3ccccc3)=N2)cc1)c1ccccc1,-73.7*,/,12.8,22.8
CN(C)CCCN(C(=O)CCc1ccccc1)c1nc2ccc(F)cc2s1,25.4,-7.3,4.1,-1.6
O=C(Cc1ccccc1)NCCCc1ccccc1,1.2,-8.2,19.5,-0.4
O=C(NN1C(=O)C2C3C=CC(C4CC34)C2C1=O)c1ccc(Cl)c(Cl)c1 (stereo unspecified),15.1,12.1,-7.3,12.1
Cc1cccc(N2CCN(CC(=O)NCc3ccccc3)CC2)c1C,12.0,-7.9,6.2,?
C/C(=N/O)c1no[n+]([O-])c1/C(C)=N\O,1.1,-8.2,10.4,-1.1
CC1=CC(C)(C)NC(=S)N1c1ccc(C)cc1C,-101.4*,9.9,-2.0,2.0
COc1ccc(/C=C/C(=O)NCCCN2CCCCCC2)cc1,12.9,-3.8,19.4,0.7
COc1ccc(-c2ccc3c(c2)O[C@@H](CN(C)C(=O)c2ccccc2F)[C@@H](C)CN([C@@H](C)CO)S3(=O)=O)cc1,5.6,-2.3,/,/
c1ccc(CN2CCN(c3ncnc4c3[nH]c3ccccc34)CC2)cc1,-18.3,-25.3,-33.9,80.2*
CC(=O)c1ccc(-n2nncc2C)cc1,-7.8,2.5,-20.3,0.1
O=C(NCc1ccco1)c1cnn2c1NC(c1ccc(Br)cc1)CC2C(F)(F)F (stereo unspecified),-71.2*,-0.2,-1.8,1.4
Cc1ccc(C(=O)NCCNC(=O)c2ccco2)cn1,-6.5,6.3,-0.5,-0.5
CCC(CC)NC(=O)Nc1ccccc1C(F)(F)F,-111.6*,-18.3,-21.4,10.0
O=C(CN1CCCC1=O)NC1C2CC3CC(C2)CC1C3 (stereo unspecified),5.3,5.3,-9.5,-0.4
